In PubChem BioAssay (EPA / NIEHS) one finds outcome and AC50 data, which are given here for 34 molecules.

Each structure is given as a SMILES string. Some structures have more than one record in an assay (separate samples or runs), and their calls can disagree. Activity calls are given as the source filed them. Rule for the calls: active = hit-call score of the fitted dose curve at least 0.9, where 1 is the maximum; inactive = score below 0.9.

The nature of the first assay: ATG_AP_1_CIS: Attagene CIS-FACTORIAL HepG2 Assay for human Activator Protein 1 (AP-1) (AID 2282931). The conditions noted are these: HepG2 Attagene cis-factorial AP-1 reporter mRNA; actives raise or lower the signal. The method, boiled down: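 Fluorescence of labelled PCR fragments separated by capillary electrophoresis gives reporter mRNA levels. HepG2 with transfected cis-regulated reporter units, 24 h exposure; DMSO serves as baseline for bidirectional curve fits.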
For `CCO[Si](CCC(F)(F)C(F)(F)C(F)(F)C(F)(F)C(F)(F)C(F)(F)F)(OCC)OCC`, the call was inactive.
Same read-out and setting: the same measure for `O=C(O)C(F)(F)C(F)(F)C(F)(F)C(F)(F)C(F)(F)C(F)(F)C(F)(F)C(F)(F)Cl`: “inactive”; for `Cc1ccc(S(=O)(=O)NCl)cc1`: “inactive”; for `C1COCCN1`: “inactive”.
On the same count and under the same terms, the same measure for `CC/C=C\CCOC(=O)c1ccccc1`: “inactive”.
Same read-out and setting: to `FC(F)(F)C(F)(F)C(F)(F)C(F)(F)C(F)(F)C(F)(F)CC1CO1` (stereo not drawn) belongs “inactive”; to `COC(OC(C)=O)c1ccccc1` (stereo not drawn), “inactive”.
The AC50 is the concentration at which the activity in the assay is half-maximal. For the molecule `O=C(Cl)C(F)(F)C(F)(F)C(F)(F)C(F)(F)C(F)(F)C(F)(F)C(F)(F)C(F)(F)F`, the AC50 is 16.1 µM (active).
For the molecule `O=S(=O)(OCCOC(F)(F)F)C(F)(F)F`, the molecule was classed as inactive.
As for `FC(F)(F)C(F)(F)C(F)(F)CI`, the outcome was inactive.
Same read-out and setting: the same measure for `CC/C=C\CCOC(C)=O`: “inactive”.
Take `OCC(F)(F)C(F)(F)C(F)(F)F`: the molecule was classed as inactive.
For `c1ccc(B(c2ccccc2)c2ccccc2)cc1`, the outcome was inactive.
Same read-out and setting: to `FC(F)(F)C(F)(F)C(F)(F)C(F)(F)C(F)(F)C(F)(F)C(F)(F)C(F)(F)F` belongs “inactive”.
Still for that read-out and setting: the same measure for `C=CC(F)(F)C(F)(F)C(F)(F)C(F)(F)C(F)(F)C(F)(F)C(F)(F)C(F)(F)F`: “inactive”.
As to `CC(Cc1ccc(O)c(O)c1)C(C)Cc1ccc(O)c(O)c1` (stereo not drawn), the molecule was classed as inactive.
Still for that read-out and setting: to `FC(F)(F)C(F)(F)C(F)(F)C(F)(F)C(F)(F)C(F)(F)C(F)(F)Br` belongs “inactive”.
Take `CC(C)=CCCC(C)CCOC(=O)C(C)C` (stereo not drawn): the outcome was inactive.
Turning to `C(=C(c1ccccc1)c1ccccc1)c1ccccc1`, the AC50 was 36.7 µM (active).
For the molecule `COC(=O)CCC(F)(F)C(F)(F)C(F)(F)C(F)(F)F`, the call was inactive.
The same measure, in the same setting: the same measure for `C#C[C@]1(O)CC[C@H]2[C@@H]3CCc4cc(OC)ccc4[C@H]3CC[C@@]21C`: “inactive”; for `CC(CCl)OP(=O)(OC(C)CCl)OC(C)CCl` (stereo not drawn): “inactive”.
Still for that read-out and setting: the same measure for `CCCCCC=O`: “inactive”.

A short description of the next assay: ATG_AP_2_CIS: Attagene CIS-FACTORIAL HepG2 Assay for human Activator Protein 2 (AP-2) (AID 2282932). The conditions noted are these: HepG2 AP-2 cis-reporter, Attagene transcription factor profiling; actives raise or lower the signal. The method, boiled down: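 Cells (HepG2) transfected with promoter-driven reporter constructs, treated 24 h. Total RNA reverse-transcribed, reporter cDNA PCR-amplified, FAM-labelled by primer extension, digested, resolved by capillary electrophoresis. Activity fitted both directions versus DMSO.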
For `CCO[Si](CCC(F)(F)C(F)(F)C(F)(F)C(F)(F)C(F)(F)C(F)(F)F)(OCC)OCC`, the molecule was called inactive.
Same read-out and setting: the same measure for `FC(F)(F)C(F)(F)C(F)(F)C(F)(F)CCI`: “inactive”.
Regarding `O=C(O)C(F)(F)C(F)(F)C(F)(F)C(F)(F)C(F)(F)C(F)(F)C(F)(F)C(F)(F)Cl`, the AC50 is 83.2 µM (active) and the molecule was called inactive.
Turning to `Cc1ccc(S(=O)(=O)NCl)cc1`, the molecule was called inactive.
The same measure, in the same setting: to `O=C(O)C(F)(F)C(F)(F)C(F)(F)C(F)(F)C(F)(F)C(F)(F)C(F)(F)C(F)(F)C(F)(F)C(F)F` belongs “inactive”; to `C1COCCN1`, “inactive”.
Still for that read-out and setting: the same measure for `CC/C=C\CCOC(=O)c1ccccc1`: “inactive”; for `OCC(F)(F)C(F)(F)C(F)(F)C(F)F`: “inactive”.
The same measure, in the same setting: to `FC(F)(F)C(F)(F)C(F)(F)C(F)(F)C(F)(F)C(F)(F)CC1CO1` (stereo not drawn) belongs “inactive”.
For `COC(OC(C)=O)c1ccccc1` (stereo not drawn), the molecule was called inactive.
`NC(=O)C(F)(F)C(F)(F)C(F)(F)C(F)(F)F`: the call was inactive.
As to `O=C(O)C(F)(F)C(F)(F)OC(F)(F)F`, the outcome was inactive.
Same read-out and setting: to `O=C(Cl)C(F)(F)C(F)(F)C(F)(F)C(F)(F)C(F)(F)C(F)(F)C(F)(F)C(F)(F)F` belongs “inactive”; to `O=S(=O)(OCCOC(F)(F)F)C(F)(F)F`, “inactive”; to `FC(F)(F)C(F)(F)C(F)(F)CI`, “inactive”.
On the same count and under the same terms, to `CC/C=C\CCOC(C)=O` belongs “inactive”; to `CS(C)(=O)=O`, “inactive”.
On the same count and under the same terms, the same measure for `OCC(F)(F)C(F)(F)C(F)(F)F`: “inactive”; for `c1ccc(B(c2ccccc2)c2ccccc2)cc1`: “inactive”.
With `FC(F)(F)C(F)(F)C(F)(F)C(F)(F)C(F)(F)C(F)(F)C(F)(F)C(F)(F)F`, the molecule was called inactive.
For `CCN(CC)c1ccc2c(C)cc(=O)oc2c1`, the molecule was classed as inactive.
Still for that read-out and setting: the same measure for `C=CC(F)(F)C(F)(F)C(F)(F)C(F)(F)C(F)(F)C(F)(F)C(F)(F)C(F)(F)F`: “inactive”; for `CC(Cc1ccc(O)c(O)c1)C(C)Cc1ccc(O)c(O)c1` (stereo not drawn): “inactive”.
Take `CCCCCCCCCCCCCCCC[N+](C)(C)Cc1ccccc1`: the AC50 was 51.9 µM (active).
`FC(F)(F)C(F)(F)C(F)(F)C(F)(F)C(F)(F)C(F)(F)C(F)(F)Br`: the call was inactive.
Still for that read-out and setting: the same measure for `CC(C)=CCCC(C)CCOC(=O)C(C)C` (stereo not drawn): “inactive”.
Still for that read-out and setting: the same measure for `C(=C(c1ccccc1)c1ccccc1)c1ccccc1`: “inactive”; for `COC(=O)CCC(F)(F)C(F)(F)C(F)(F)C(F)(F)F`: “inactive”.
Still for that read-out and setting: the same measure for `C#C[C@]1(O)CC[C@H]2[C@@H]3CCc4cc(OC)ccc4[C@H]3CC[C@@]21C`: “inactive”.
`O=S(=O)(OCC(F)F)C(F)(F)F`: the result was inactive.
Still for that read-out and setting: to `CC(CCl)OP(=O)(OC(C)CCl)OC(C)CCl` (stereo not drawn) belongs “inactive”.
On to `FC(F)(F)C(F)(F)C(F)(F)C(F)(F)C(F)(F)C(F)(F)C(F)(F)I`, for which the outcome was inactive.
Still for that read-out and setting: the same measure for `C=CC(F)(F)C(F)(F)C(F)(F)C(F)(F)C(F)(F)C(F)(F)C(F)(F)C(F)(F)C=C`: “inactive”; for `CCCCCC=O`: “inactive”.
